sEH inhibitor: inhibitors of human soluble epoxide hydrolase; P34913; recombinant human sEH enzymatic activity assay; inhibition, % at 2 µM; hit rate 0.34% among 91,000; AID 707; in the data active means inhibition above about 80%
Target sequence (P34913 whole entry, looked up): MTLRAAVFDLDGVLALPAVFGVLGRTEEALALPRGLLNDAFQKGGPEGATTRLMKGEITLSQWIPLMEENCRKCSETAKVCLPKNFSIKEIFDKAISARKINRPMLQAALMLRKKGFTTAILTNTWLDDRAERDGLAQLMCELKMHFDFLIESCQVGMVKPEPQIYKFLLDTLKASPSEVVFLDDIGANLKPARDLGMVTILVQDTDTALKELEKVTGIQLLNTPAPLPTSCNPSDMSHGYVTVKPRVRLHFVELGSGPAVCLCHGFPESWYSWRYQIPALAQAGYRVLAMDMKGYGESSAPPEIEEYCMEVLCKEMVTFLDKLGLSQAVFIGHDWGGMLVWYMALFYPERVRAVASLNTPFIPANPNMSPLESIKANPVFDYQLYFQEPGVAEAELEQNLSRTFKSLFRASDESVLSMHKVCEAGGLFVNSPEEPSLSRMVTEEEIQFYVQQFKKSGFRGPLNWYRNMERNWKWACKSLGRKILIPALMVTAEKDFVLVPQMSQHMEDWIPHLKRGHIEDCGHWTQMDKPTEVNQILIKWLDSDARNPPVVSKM
sEH act: activators of human soluble epoxide hydrolase | hit rate 0.04% among 91,000 | P34913 | activation, % at 2 µM | purified human sEH enzymatic activity, activator screen; in the data active means activation above about 37%
Measles CPE: protection of cells from measles virus; AID 841; protection (pct of control), % at 4 µM; Measles virus-infected cells, CPE protection, absorbance; hit rate 1.5% among 140,000; in the data active means protection mostly above about 24%, no sharp cut-off; inactive means mostly below about 26%
MRP1 act: activates MRP-1. H69AR cells + doxorubicin, viability rescue, CellTiter-Glo. AID 799. hit rate 0.61% among 140,000. viability increase, % at 10 µM;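 active means viability gain under doxorubicin at or above a set limit, the compound median plus 3 SD, cut at about 4.7% in these data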;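 further: MRP-1 overexpressing cells given doxorubicin 25 µM after compound pretreatment; 18-22 h compound pretreatment then 72 h with doxorubicin before readout; 0% = doxorubicin-only wells and 100% = vehicle-treated cells without doxorubicin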
MRP reversal: reverses drug resistance mediated by MRP | differential viability (reversal), % at 10 µM | H69AR cells + 2 uM doxorubicin, CellTiter-Glo, 72 h | AID 602 | hit rate 0.04% among 85,000;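 active means viability drop by adding the cancer drug above about 55%, with treated viability meeting a 40% cutoff, limit read from the data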;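 further: viability without doxorubicin minus viability with 2 µM doxorubicin for each compound; larger differential means the compound sensitizes cells more to doxorubicin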
sdo1 growth: sdo1-depleted yeast growth rescue. S. cerevisiae sdo1-depleted JHY4D growth rescue, OD600 30 h; active compounds read high; pdr5 snq2 efflux-pump mutant strain. z-score at 10 µM. hit rate 0.21% among 140,000;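 active means z-score above 3 at both the 24 hr and the 30 hr optical density reads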;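 further: z-score against mean and SD of all compound wells on the same plate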
Starred values were filed as active, the others as inactive. This is a sample that favours compounds with a hit; in the whole collection about 2.5% have one here.

What do the screens show for `O=C(Cc1ccc(Cl)cc1)Nc1ccc(N2CCN(C(=O)c3ccco3)CC2)c(Cl)c1`?
sEH inhibitor: 86.0*; sEH act: -85.8; Measles CPE: 4.8; MRP1 act: 0.4; MRP reversal: 3.7; sdo1 growth: -1.31

How did CC(=O)Nc1ccc(S(=O)(=O)N(C)c2ccc(O)cc2)cc1 do in these assays?
sEH inhibitor: -5.1; sEH act: 5.2; Measles CPE: 43.6*; MRP1 act: -0.1; MRP reversal: 11.1; sdo1 growth: 0.48

Results for S=C(N/N=C1\C2CN3CCN(C2)CC1(c1ccccc1)C3)Nc1ccccc1 ?
Measles CPE: 12.3; MRP1 act: -1.9; sdo1 growth: -0.69

How did CC(C)(C)NC(=O)C(c1c[nH]c2ccccc12)N(C(=O)Cn1nnc(-c2ccc(Cl)cc2)n1)c1ccccc1F (stereo not given) do in these assays?
Measles CPE: 7.5; MRP1 act: -1.3; sdo1 growth: -0.14

How did Oc1ccc(NCc2ccccc2OCc2ccccc2)cc1 do in these assays?
Measles CPE: 40.8*; MRP1 act: -3.2; sdo1 growth: -1.31

Results for CC1CC(=O)Nc2ccccc2N1S(=O)(=O)c1cccc(Cl)c1 (stereo not given) ?
Measles CPE: 39.3*; MRP1 act: -1.5; sdo1 growth: -0.14

What do the screens show for `Cc1cccc(Cc2cnc(NC(=O)CN3C(=O)/C(=C/c4ccccc4)SC3=S)s2)c1`?
sEH inhibitor: 16.3; sEH act: -17.9; Measles CPE: 12.2; MRP1 act: 5.6*; sdo1 growth: -0.29

What do the screens show for `O=S(=O)(c1ccccc1)N1CCN(CC(O)COc2ccc3c(c2)CCC3)CC1` (stereo not given)?
sEH inhibitor: 2.5; sEH act: -1.1; Measles CPE: 31.1*; MRP1 act: -0.3; MRP reversal: -8.9; sdo1 growth: -0.18

How did Cc1ccc(C)c(N(CC(N)=O)S(C)(=O)=O)c1 do in these assays?
sEH inhibitor: 4.4; sEH act: -4.2; Measles CPE: 49.6*; MRP1 act: -0.1; MRP reversal: 4.3; sdo1 growth: 0.43

What do the screens show for `CC(C)(C)CNc1cc(N2CCCC2)ccc1[N+](=O)[O-]`?
sEH inhibitor: 2.2; sEH act: 1.9; Measles CPE: 22.0; MRP1 act: 4.8*; sdo1 growth: -0.57

Results for O=C(CN1CCC(n2nnc3cc(F)ccc32)CC1)NCc1ccco1 ?
sEH inhibitor: 5.0; sEH act: -4.4; Measles CPE: 6.4; MRP1 act: -3.5; MRP reversal: -2.1; sdo1 growth: 1.33

How did COc1ccccc1NS(=O)(=O)c1cc(NC(=O)c2ccc(Cl)nc2)ccc1Cl do in these assays?
Measles CPE: 18.3; MRP1 act: -2.8; sdo1 growth: -0.28

Results for O=CNc1ccc(S(=O)(=O)NCc2ccccc2)cc1 ?
sEH inhibitor: -42.6; sEH act: 39.2*; Measles CPE: 5.6; MRP1 act: 1.8; MRP reversal: 14.0; sdo1 growth: 1.01

How did O=Cc1cn(-c2ccc(F)cc2)c2ccccc12 do in these assays?
Measles CPE: 34.0; MRP1 act: -2.6; sdo1 growth: 0.77

Results for C=CCn1ncc(OC)c(Cl)c1=O ?
sEH inhibitor: 1.3; sEH act: 1.5; Measles CPE: 89.4*; MRP1 act: 0.0; sdo1 growth: 0.23

What do the screens show for `O=C(O)c1cc(S(=O)(=O)N2CCOCC2)ccc1N1CCOCC1`?
sEH inhibitor: -12.9; sEH act: 15.9; Measles CPE: 4.7; MRP1 act: -0.2; sdo1 growth: 0.46

Results for Cc1nn(CCC#N)c2nc(C(F)(F)F)[nH]c(=O)c12 ?
Measles CPE: 19.6; MRP1 act: -2.1; MRP reversal: -2.8; sdo1 growth: -0.88

Results for O=C(O)c1cc(-c2ccc(Cl)cc2)n[nH]1 ?
Measles CPE: 35.4*; MRP1 act: 0.2; MRP reversal: -0.9; sdo1 growth: 1.03

What do the screens show for `O=[N+]([O-])c1cc(S(=O)(=O)Nc2ccccc2)ccc1NCc1ccccc1`?
Measles CPE: 36.8*; MRP1 act: 3.3; sdo1 growth: -1.87

How did COC(=O)[C@@]1(Cc2ccccc2)[C@H]2c3cc(C(=O)N4CCCC4)n(Cc4ccsc4Br)c3C[C@H]2CN1C(=O)c1ccccc1 do in these assays?
Measles CPE: 25.7; MRP1 act: -4.3; sdo1 growth: -0.2

What do the screens show for `CCC1SC2=NC(C)=C(C(=O)OC)C(c3cccs3)N2C1=O` (stereo not given)?
sEH inhibitor: -24.4; sEH act: 22.7; Measles CPE: 0.3; MRP1 act: 5.5*; MRP reversal: -10.7; sdo1 growth: -0.92

Results for CC(=O)Oc1ccc(NC(=O)CSc2ccccc2)cc1 ?
sEH inhibitor: 6.1; sEH act: -3.3; Measles CPE: 10.1; MRP1 act: -3.5; sdo1 growth: -0.96

Results for NC(=O)C1CCN(C(=O)CSc2nc3ccccc3[nH]2)CC1 ?
sEH inhibitor: -10.8; sEH act: 12.1; Measles CPE: 16.0; MRP1 act: 0.5; sdo1 growth: 0

What do the screens show for `COc1ccc(N2CCN(c3nc(Cl)nc(N4CCOCC4)n3)CC2)cc1`?
sEH inhibitor: -7.5; sEH act: 10.1; Measles CPE: 6.2; MRP1 act: 8.8*; MRP reversal: -7.5; sdo1 growth: -0.45

How did Cc1cc(C)cc(N(CC(=O)NC2CCCCC2)C(=O)c2ccc(C)s2)c1 do in these assays?
sEH inhibitor: 6.6; sEH act: -3.6; Measles CPE: 8.2; MRP1 act: -2.9; sdo1 growth: -1.37

What do the screens show for `CC(C)(C)C(=O)NC(=S)NNC(=O)c1sc2ccccc2c1Cl`?
Measles CPE: 5.2; MRP1 act: -5.2; sdo1 growth: -1.69

Results for CN(CC(=O)NCCc1ccc(Cl)cc1)S(=O)(=O)c1ccc2c(c1)c(=O)n(C)c(=O)n2C ?
sEH inhibitor: -6.3; sEH act: 5.2; Measles CPE: 11.2; MRP1 act: 6.1*; MRP reversal: 4.1; sdo1 growth: -0.72

How did CCC(=O)Nc1cc(C)c(NC(=O)c2ccccc2OC)cn1 do in these assays?
sEH inhibitor: 2.5; sEH act: -5.2; Measles CPE: 7.6; MRP1 act: 0.6; MRP reversal: 19.9; sdo1 growth: 0.8

Results for O=C(CC1C(=O)N(c2ccccc2)C(=S)N1c1ccccc1)c1ccc(Br)cc1 (stereo not given) ?
Measles CPE: 19.1; MRP1 act: 4.7*; sdo1 growth: 0.02

What do the screens show for `COc1cccc(/C=N/NC(=O)c2cc(-c3cccn3C)n[nH]2)c1O`?
Measles CPE: 12.6; MRP1 act: 7.1*; sdo1 growth: 1.05

What do the screens show for `CC(=O)N1CCN=C1SCc1ccccc1`?
Measles CPE: 20.6; MRP1 act: 2.8; MRP reversal: 4.2; sdo1 growth: 1.12

What do the screens show for `Oc1ccccc1-c1cc(-c2ccccc2)no1`?
sEH inhibitor: 5.0; sEH act: -2.9; Measles CPE: 10.2; MRP1 act: -4.5; sdo1 growth: -1.01

Source: PubChem BioAssay (several laboratories)
